{"source": "PubChem BioAssay", "note": "“And” between values parts separate entries of the source, which are not always exact repeats. Identical values can stand only once. The source made the active and inactive calls. No stated cut-off is given here; in the data, active means parasite load remaining mostly below about 12% (no sharp cut-off); inactive means mostly above about 10%. Numbered stars: 1 amine (or outer) side, 2 acyl side, 3 side chain; on linkers, the order of the positions; unused ones are H or OH. Bridge positions count the residues as written; N and C are the ends. Square brackets hold non-standard residues; d marks the D form. Peptide text beside a SMILES is read from it. I, II: the chains in the order shown. * marks the point of attachment. ξ: configuration not given here. Actinocin(9to1) = Cc1c2oc3c(C)ccc(C(=O)[*:1])c3nc-2c(C(=O)[*:2])c(N)c1=O; ΔAla(E,3-NHCONH2) = NC(=O)N/C=C(/N)C(=O)O; X1 = NC1=NCCC(C(N[*:1])C(=O)[*:2])N1; Heptanoyl(6-Me) = CC(C)CCCCC(=O)*; NMeV = CN[CH](C(=O)O)C(C)C; ξβ3hOrn = NCCCC(N)CC(=O)*; Orn = NCCC[CH](N)C(=O)O; Dab = NCC[CH](N)C(=O)O; Dap = NC[CH](N)C(=O)O; Sar = CNCC(=O)O"}
{"assay": "P. berghei load reduction in hepatocytes – cell-based, HepG2, luciferase luminescence, HepG2 viability, primary screen (AID 624349);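 further: 100% = mean of DMSO negative control wells on the same plate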", "conditions": "P. berghei liver stage in HepG2, luciferase luminescence, concentration not given here; parasite load remaining: stronger effect = lower value; viability: measured here: HepG2 viability without parasites"}
{"smiles": "CO/N=C(\\C(=O)NC1C(=O)N2C(C(=O)OCOC(=O)C(C)(C)C)=C(/C=C\\c3scnc3C)CSC12)c1csc(N)n1", "note": "(stereo unspecified)", "viability": "81.5% and 105%", "parasite load remaining": "101% (inactive) and 42.8% (inactive)"}
{"smiles": "CC(C)CC1NC(=O)C(CCCN)NC(=O)C(C(C)C)NC(=O)C2CCCN2C(=O)C(Cc2ccccc2)NC(=O)C(CC(C)C)NC(=O)C(CCCN)NC(=O)C(C(C)C)NC(=O)C2CCCN2C(=O)C(Cc2ccccc2)NC1=O", "note": "(stereo unspecified) (cyclo(FPV[Orn]LFPV[Orn]L); configuration not given here)", "parasite load remaining": "-0.175% (inactive)", "viability": "12.4%"}
{"smiles": "CC(=O)OC1CCC2C3CCc4cc(O)ccc4C3CCC12C", "note": "(stereo unspecified)", "parasite load remaining": "37.6% (inactive) and 33.6% (inactive)", "viability": "66.8% and 98%"}
{"smiles": "O=C1O[C@H](C(O)CO)C(O)=C1O", "note": "(stereo partly specified)", "viability": "69.6% and 79.3%", "parasite load remaining": "82.7% (inactive) and 21.4% (inactive)"}
{"smiles": "CO/N=C(/C(=O)N[C@@H]1C(=O)N2C(C(=O)O)=C(CSc3nc(=O)c(O)nn3C)CS[C@H]12)c1csc(N)n1", "viability": "82.1% and 106% and 101%", "parasite load remaining": "147% (inactive) and 79.9% (inactive) and 62.4% (inactive)"}
{"smiles": "NCCCC(N)CC(=O)NCC1NC(=O)C(CO)NC(=O)C(N)CNC(=O)C(C2CCN=C(N)N2)NC(=O)/C(=C\\NC(N)=O)NC1=O", "note": "(stereo not drawn) (H-[Dap]S[Dap](ξβ3hOrn)[ΔAla(E,3-NHCONH2)][X1]; lactam 1-C; configuration not given here)", "parasite load remaining": "84% (inactive) and 54.2% (inactive)", "viability": "74.9% and 94.9%"}
{"smiles": "CCCCCCCCCCCCCCCC(=O)O[C@@H]1[C@@H](O)[C@@H](O)C([C@H](NC(=O)[C@@H]2C[C@@H](CCC)CN2C)[C@H](C)Cl)O[C@@H]1SC", "note": "(stereo partly specified)", "viability": "113%", "parasite load remaining": "57.3% (inactive)"}
{"smiles": "CO/N=C(/C(=O)NC1C(=O)N2C(C(=O)OC(C)OC(C)=O)=C(COC(N)=O)CSC12)c1ccco1", "note": "(stereo unspecified)", "viability": "138%", "parasite load remaining": "60.6% (inactive)"}
{"smiles": "O=C(N[C@@H](CO)[C@H](O)c1ccc([N+](=O)[O-])cc1)C(Cl)Cl", "viability": "77.9% and 95.2%", "parasite load remaining": "85.6% (inactive) and 68.5% (inactive)"}
{"smiles": "C[C@]12C=CC(=O)C=C1CCC1C2[C@@H](O)C[C@@]2(C)C1CC[C@]2(O)C(=O)COC(=O)CCC(=O)O", "note": "(stereo partly specified)", "parasite load remaining": "61.5% (inactive)", "viability": "98%"}
{"smiles": "CC1=C(C(=O)O)N2C(=O)[C@@H](NC(=O)C(N)c3ccc(O)cc3)[C@H]2SC1", "note": "(stereo partly specified)", "parasite load remaining": "82.3% (inactive) and 62.8% (inactive)", "viability": "75.2% and 100%"}
{"smiles": "CCC(=O)OCC(=O)[C@@]1(OC(=O)CC)[C@@H](C)CC2C3CCC4=CC(=O)C=C[C@]4(C)C3(F)[C@@H](O)C[C@@]21C", "note": "(stereo partly specified)", "viability": "83.8%", "parasite load remaining": "25.9% (inactive)"}
{"smiles": "C/C=C\\C1=C(C(=O)O)N2C(=O)C(NC(=O)C(N)c3ccc(O)cc3)C2SC1", "note": "(stereo unspecified)", "viability": "69.3% and 102%", "parasite load remaining": "117% (inactive) and 53.4% (inactive)"}
{"smiles": "C[C@H]1CC2C([C@@H](O)C[C@@]3(C)C2CC[C@]3(O)C(=O)COC(=O)CCC(=O)O)[C@@]2(C)C=CC(=O)C=C12", "note": "(stereo partly specified)", "viability": "148%", "parasite load remaining": "83.5% (inactive)"}
{"smiles": "NCC1CCCCC1CC(=O)O", "note": "(stereo unspecified)", "viability": "89.1% and 119%", "parasite load remaining": "148% (inactive) and 51.6% (inactive)"}
{"smiles": "CC1=C(C(=O)O)N2C(=O)[C@@H](NC(=O)[C@H](N)C3=CCC=CC3)C2SC1", "note": "(stereo partly specified)", "parasite load remaining": "74.8% (inactive) and 68.7% (inactive)", "viability": "77.3% and 102%"}
{"smiles": "CC[C@@H]1OC(=O)C[C@@H](O)[C@H](C)[C@@H](O[C@@H]2O[C@H](C)[C@@H](O)[C@H](N(C)C)[C@H]2O)[C@@H](CCN2C[C@H](C)C[C@H](C)C2)C[C@@H](C)C(=O)/C=C/C(C)=C\\[C@@H]1CO[C@@H]1O[C@H](C)[C@@H](O)[C@@H](OC)[C@H]1OC", "parasite load remaining": "64.4% (inactive)", "viability": "108%"}
{"smiles": "CCC(C)C1NC(=O)C(CCN)NC(=O)C(NC(=O)C(CCN)NC(=O)C(NC(=O)C(CCN)NC(=O)CCCCC(C)C)C(C)O)CCNC(=O)C(C(C)O)NC(=O)C(CCN)NC(=O)C(CCN)NC(=O)C(C(C)CC)NC1=O", "note": "(stereo unspecified) ({Heptanoyl(6-Me)}-[Dab]T[Dab][Dab][Dab]II[Dab][Dab]T; lactam 4-C; configuration not given here)", "viability": "98.1%", "parasite load remaining": "49.5% (inactive)"}
{"smiles": "COc1cc(NS(C)(=O)=O)ccc1Cc1c2ccccc2nc2ccccc12", "viability": "143%", "parasite load remaining": "41.6% (inactive)"}
{"smiles": "CC(CCC(=O)O)[C@H]1CCC2C3C(=O)C[C@@H]4CC(=O)CC[C@]4(C)C3CC(=O)[C@@]21C", "note": "(stereo partly specified)", "viability": "81.3%", "parasite load remaining": "50.2% (inactive)"}
{"smiles": "CC1OC1P(=O)(O)O", "note": "(stereo unspecified)", "viability": "74.5% and 90.1%", "parasite load remaining": "59.9% (inactive) and 33.6% (inactive)"}
{"smiles": "CC1C/C=C/C=C/C=C/C=C/C(O[C@@H]2O[C@H](C)[C@@H](O)[C@H](N)[C@@H]2O)CC2OC(O)(CC(O)CC3OC3/C=C/C(=O)O1)CC(O)C2C(=O)O", "note": "(stereo partly specified)", "viability": "102%", "parasite load remaining": "78.2% (inactive)"}
{"smiles": "CC(=O)OCC(=O)[C@@]1(OC(C)=O)[C@@H](C)CC2C3C[C@H](F)C4=CC(=O)C=C[C@]4(C)[C@@]3(F)[C@@H](O)C[C@@]21C", "note": "(stereo partly specified)", "parasite load remaining": "202% (inactive)", "viability": "105%"}
{"smiles": "CC(C)c1c(C(=O)c2ccccc2)c(-c2ccccc2)c(-c2ccc(F)cc2)n1CC[C@@H](O)C[C@@H](O)CC(=O)O", "viability": "88% and 103%", "parasite load remaining": "174% (inactive) and 44.6% (inactive)"}
{"smiles": "CCC(C)C(=O)O[C@H]1C[C@H](O)C=C2C=C[C@H](C)[C@H](CC[C@@H](O)C[C@@H](O)CC(=O)O)C21", "note": "(stereo partly specified)", "viability": "84.1% and 191%", "parasite load remaining": "152% (inactive) and 58.6% (inactive)"}
{"smiles": "C#C[C@]1(OC(C)=O)CCC2C3CCC4=C/C(=N/O)CCC4C3CC[C@@]21CC", "note": "(stereo partly specified)", "parasite load remaining": "66.7% (inactive)", "viability": "100%"}
{"smiles": "CC(=O)O[C@]1(C(C)=O)CCC2C3C=C(Cl)C4=CC(=O)CC[C@]4(C)C3CC[C@@]21C", "note": "(stereo partly specified)", "viability": "84% and 106%", "parasite load remaining": "113% (inactive) and 26.4% (inactive)"}
{"smiles": "N[C@H](Cc1cc(I)c(Oc2ccc(O)c(I)c2)c(I)c1)C(=O)O", "viability": "99.9%", "parasite load remaining": "45.9% (inactive)"}
{"smiles": "COCC1=C(C(=O)OC(C)OC(=O)OC(C)C)N2C(=O)[C@@H](NC(=O)/C(=N/OC)c3csc(N)n3)[C@H]2SC1", "note": "(stereo partly specified)", "viability": "194%", "parasite load remaining": "42.3% (inactive)"}
{"smiles": "CCCCCCCCCCC[C@@H](C[C@H]1OC(=O)[C@H]1CCCCCC)OC(=O)[C@@H](CC(C)C)NC=O", "parasite load remaining": "118% (inactive) and 62.8% (inactive)", "viability": "86.3% and 114%"}
{"smiles": "Cc1c2oc3c(C)ccc(C(=O)OC(C)C4NC(=O)C(C(C)C)N(C)C(=O)CN(C)C(=O)C5CCCN5C(=O)C(C(C)C)NC4=O)c3nc-2c(C(=O)OC(C)C2NC(=O)C(C(C)C)N(C)C(=O)CN(C)C(=O)C3CCCN3C(=O)C(C(C)C)NC2=O)c(N)c1=O", "note": "(stereo unspecified) (I: cyclo([Sar][NMeV]TVP) / II: cyclo([Sar][NMeV]TVP); linker I:3-II:3 via Actinocin(9to1); configuration not given here)", "viability": "76.4%", "parasite load remaining": "-0.105% (inactive)"}
{"smiles": "OC[C@H]1OC([S-])[C@H](O)[C@@H](O)[C@@H]1O.[Au+]", "note": "(stereo partly specified)", "parasite load remaining": "51.4% (inactive)", "viability": "97.6%"}
{"smiles": "NC(Cc1c[nH]c2ccccc12)C(=O)O", "note": "(stereo unspecified)", "parasite load remaining": "149% (inactive) and 37.9% (inactive)", "viability": "72.8% and 89.5%"}
